Test results published in PubChem BioAssay (NCATS).
Records with an inconclusive call do not appear. Activity calls are given as the source filed them. Calls follow the shape of the dose curve; as a rule, active = well fitted cell-killing curve with a large enough effect; inconclusive = small, poorly fitted or top-dose-only effect, or effect the other way; inactive = flat fitted curve, though single readings scatter.

Key:
Assay in all cases: Primary qHTS to identify gynecologic anti-cancer compounds using libraries of approved drugs and bioactive compounds (AID 1345084); also: nearly all actives have a fitted effect of over 55% in size
C33A = details: Gynecologic cancer cell panel viability, ATPlite luminescence, 48 h; series mostly up to 57.5 µM
In short: (§1)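 48 h compound exposure at 37 C, 5% CO2; five-point qHTS. ATPlite luminescence readout of cell ATP.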

CAOV3 = details: Gynecologic cancer cell panel viability, ATPlite luminescence, 48 h; series mostly up to 57.5 µM
In short: as §1

CASKI = details: Gynecologic cancer cell panel viability, ATPlite luminescence, 48 h; series mostly up to 57.5 µM
In short: as §1

Es-2 = details: Gynecologic cancer cell panel viability, ATPlite luminescence, 48 h; series mostly up to 57.5 µM
In short: as §1

HeLa = details: Gynecologic cancer cell panel viability, ATPlite luminescence, 48 h; series mostly up to 57.5 µM
In short: as §1

Hek293T = details: Gynecologic cancer cell panel viability, ATPlite luminescence, 48 h, control line for the selectivity index; series mostly up to 57.5 µM
In short: as §1

JEG-3 = details: Gynecologic cancer cell panel viability, ATPlite luminescence, 48 h; series mostly up to 57.5 µM
In short: as §1

OV90 = details: Gynecologic cancer cell panel viability, ATPlite luminescence, 48 h; series mostly up to 57.5 µM
In short: as §1

PA-1 = details: Gynecologic cancer cell panel viability, ATPlite luminescence, 48 h; series mostly up to 57.5 µM
In short: as §1

SKOV3 = details: Gynecologic cancer cell panel viability, ATPlite luminescence, 48 h; series mostly up to 57.5 µM
In short: as §1

Tov-21-G = details: Gynecologic cancer cell panel viability, ATPlite luminescence, 48 h; series mostly up to 57.5 µM
In short: as §1

Tov112D = details: Gynecologic cancer cell panel viability, ATPlite luminescence, 48 h; series mostly up to 57.5 µM
In short: as §1
% is scaled to controls: 0 for no effect and ±100 for the full control effect.

Cc1cc(Cl)ccc1COc1ccnn1-c1cc(C(=O)O)ccn1
inactive: Potency (C33A) | Potency (CAOV3) | Potency (CASKI) | Potency (Es-2) | Potency (HeLa) | Potency (Hek293T) | Potency (JEG-3) | Potency (OV90) | Potency (PA-1) | Potency (SKOV3) | Potency (Tov-21-G) | Potency (Tov112D)

CC1OC(OCC2OC(OC3CCC4(C)C(CCC5(C)C4CC=C4C6CC(C)(C)CCC6(C(=O)OC6OC(CO)C(O)C(O)C6O)CCC45C)C3(C)CO)C(O)C(O)C2O)C(O)C(O)C1O (stereo not drawn)
inactive: activity change, negative = cytotoxicity (C33A) 10.1% [at 11.6 µM] | activity change, negative = cytotoxicity (CAOV3) 17.5% [at 11.6 µM] | activity change, negative = cytotoxicity (CASKI) 14.8% [at 11.6 µM] | activity change, negative = cytotoxicity (Es-2) 0.0336% [at 11.6 µM] | activity change, negative = cytotoxicity (HeLa) -1.23% [at 11.6 µM] | activity change, negative = cytotoxicity (Hek293T) -5.88% [at 11.6 µM] | activity change, negative = cytotoxicity (JEG-3) -1.04% [at 11.6 µM] | activity change, negative = cytotoxicity (OV90) -5.44% [at 11.6 µM] | activity change, negative = cytotoxicity (PA-1) -0.107% [at 11.6 µM] | activity change, negative = cytotoxicity (SKOV3) 24.6% [at 11.6 µM] | activity change, negative = cytotoxicity (Tov-21-G) 2.94% [at 11.6 µM] | activity change, negative = cytotoxicity (Tov112D) -1.29% [at 11.6 µM]

CC(=O)O[C@@H](CO[C@@H]1O[C@H](CO)[C@H](O)[C@H](O)[C@H]1O)[C@]1(C)C=C2CC[C@@H]3C(C)(C)[C@@H](O)CC[C@@]3(C)[C@@H]2CC1
inactive: Potency (C33A) | Potency (CAOV3) | Potency (CASKI) | Potency (Es-2) | Potency (HeLa) | Potency (Hek293T) | Potency (JEG-3) | Potency (OV90) | Potency (PA-1) | Potency (SKOV3) | Potency (Tov-21-G) | Potency (Tov112D)

CC(=O)O[C@@H]1[C@@H](O)[C@H](C)O[C@@H](O[C@H]2[C@@H]3C=CO[C@@H](O[C@@H]4O[C@H](CO)[C@@H](O)[C@H](O)[C@H]4O)[C@@H]3[C@@]3(CO)O[C@@H]23)[C@@H]1OC(=O)/C=C/c1ccccc1
inactive: Potency (C33A) | Potency (CAOV3) | Potency (CASKI) | Potency (Es-2) | Potency (HeLa) | Potency (Hek293T) | Potency (JEG-3) | Potency (OV90) | Potency (PA-1) | Potency (SKOV3) | Potency (Tov-21-G) | Potency (Tov112D)

C=C[C@H]1C(O[C@@H]2O[C@H](CO)[C@@H](O)[C@H](O)[C@H]2O)OC=C2C(=O)N3CCc4c([nH]c5ccccc45)[C@H]3C[C@H]21 (stereo partly drawn)
inactive: Potency (C33A) | Potency (CAOV3) | Potency (CASKI) | Potency (Es-2) | Potency (HeLa) | Potency (Hek293T) | Potency (JEG-3) | Potency (OV90) | Potency (PA-1) | Potency (SKOV3) | Potency (Tov-21-G) | Potency (Tov112D)

COc1ccc(-c2ccc(-c3cn(C(=O)N4CCCCC4c4ccccc4)nn3)cc2)cc1 (stereo not drawn)
inactive: Potency (C33A) | Potency (CAOV3) | Potency (CASKI) | Potency (Es-2) | Potency (HeLa) | Potency (Hek293T) | Potency (JEG-3) | Potency (OV90) | Potency (PA-1) | Potency (SKOV3) | Potency (Tov-21-G) | Potency (Tov112D)

CC1=CC(=O)CC2C1(O)CCC(C)C21CC(c2ccoc2)OC1=O (stereo not drawn)
inactive: Potency (C33A) | Potency (CAOV3) | Potency (CASKI) | Potency (Es-2) | Potency (HeLa) | Potency (Hek293T) | Potency (JEG-3) | Potency (OV90) | Potency (PA-1) | Potency (SKOV3) | Potency (Tov-21-G) | Potency (Tov112D)

O=C1CSc2ccccc2N1Cc1cccc(C(F)(F)F)c1
inactive: Potency (C33A) | Potency (CAOV3) | Potency (CASKI) | Potency (Es-2) | Potency (HeLa) | Potency (Hek293T) | Potency (JEG-3) | Potency (OV90) | Potency (PA-1) | Potency (SKOV3) | Potency (Tov-21-G) | Potency (Tov112D)

CC1(C(=O)O)CCCC2(C)C3CCC4CC3(CCC12)CC4=O (stereo not drawn)
inactive: Potency (C33A) | Potency (CAOV3) | Potency (CASKI) | Potency (Es-2) | Potency (HeLa) | Potency (Hek293T) | Potency (JEG-3) | Potency (OV90) | Potency (PA-1) | Potency (SKOV3) | Potency (Tov-21-G) | Potency (Tov112D)

C/C=C/C=C/C=C/C(=O)OC1C=C(C=O)C(O)(C(=O)O)C2(C)CCCC(C)(C)C12 (stereo not drawn)
inactive: Potency (C33A) | Potency (CAOV3) | Potency (CASKI) | Potency (Es-2) | Potency (HeLa) | Potency (Hek293T) | Potency (JEG-3) | Potency (OV90) | Potency (PA-1) | Potency (SKOV3) | Potency (Tov-21-G) | Potency (Tov112D)

COc1ccc(-n2[nH]c(=O)c3[nH]c4cc(Cl)ccc4c(=O)c3c2=O)c(C)c1
inactive: Potency (C33A) | Potency (CAOV3) | Potency (CASKI) | Potency (Es-2) | Potency (HeLa) | Potency (Hek293T) | Potency (JEG-3) | Potency (OV90) | Potency (PA-1) | Potency (SKOV3) | Potency (Tov-21-G) | Potency (Tov112D)

C=C1CC[C@@H]2[C@](C)(CO[C@@H]3O[C@H](CO)[C@@H](O)[C@H](O)[C@H]3O)[C@H](O)CC[C@@]2(C)[C@@H]1C/C=C1/C(=O)OC[C@H]1O
inactive: Potency (C33A) | Potency (CAOV3) | Potency (CASKI) | Potency (Es-2) | Potency (HeLa) | Potency (Hek293T) | Potency (JEG-3) | Potency (OV90) | Potency (PA-1) | Potency (SKOV3) | Potency (Tov-21-G) | Potency (Tov112D)

CC(C)O[C@@H]1O[C@H](CO)[C@@H](O)[C@H](O)[C@H]1O
inactive: Potency (C33A) | Potency (CAOV3) | Potency (CASKI) | Potency (Es-2) | Potency (HeLa) | Potency (Hek293T) | Potency (JEG-3) | Potency (OV90) | Potency (PA-1) | Potency (SKOV3) | Potency (Tov-21-G) | Potency (Tov112D)

C=C[C@H]1[C@H](O[C@@H]2O[C@H](CO)[C@@H](O)[C@H](O)[C@H]2O)OC=C(C(=O)OC)[C@H]1C[C@@H]1c2cc(O)c(O)cc2CCN1C(C)=O
inactive: Potency (C33A) | Potency (CAOV3) | Potency (CASKI) | Potency (Es-2) | Potency (HeLa) | Potency (Hek293T) | Potency (JEG-3) | Potency (OV90) | Potency (PA-1) | Potency (SKOV3) | Potency (Tov-21-G) | Potency (Tov112D)
